This is a sample that favours compounds with a hit; in the whole collection about 10% have one here.
GPT2 inh = blocks human glutamate pyruvate transaminase 2 | Recombinant GPT2, coupled pyruvate oxidase/HRP Amplex Red fluorescence | 100,000 tested, 0.25% active | Potency, µM (top dose mostly 57.7 µM), actives largely listed as inhibitors | AID 1671188 | Q8TD30; note: nearly all actives have a fitted effect of over 60% in size
Target sequence (Q8TD30 whole entry, looked up): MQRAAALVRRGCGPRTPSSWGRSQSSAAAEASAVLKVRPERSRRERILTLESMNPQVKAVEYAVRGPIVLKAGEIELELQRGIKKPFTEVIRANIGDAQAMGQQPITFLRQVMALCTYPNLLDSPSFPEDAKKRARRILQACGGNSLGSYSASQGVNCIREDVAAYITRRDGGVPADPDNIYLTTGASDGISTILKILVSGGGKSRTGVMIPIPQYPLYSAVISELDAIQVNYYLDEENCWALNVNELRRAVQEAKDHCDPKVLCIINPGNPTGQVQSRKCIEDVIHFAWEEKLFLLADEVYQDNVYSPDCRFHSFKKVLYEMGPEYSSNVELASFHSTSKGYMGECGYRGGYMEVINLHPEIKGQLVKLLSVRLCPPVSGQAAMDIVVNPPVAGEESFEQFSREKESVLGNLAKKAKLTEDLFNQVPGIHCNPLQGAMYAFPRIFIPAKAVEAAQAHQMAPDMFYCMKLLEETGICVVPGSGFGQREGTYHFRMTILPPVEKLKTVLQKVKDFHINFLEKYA
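Fluorescence of coupled pyruvate oxidase/HRP/Amplex Red system (50uM Amplex, 30 min, dark) reports pyruvate formed by GPT2. Enzyme reaction: 10ng/uL GPT2, 2mM L-alanine, 250uM a-KG, 30 min room temperature, pH 7.5; 50uM AOA control.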
NPR1 antag = antagonists of human natriuretic peptide receptor Npr1; HEK293 hNpr1 GloSensor cGMP, ANP-stimulated luminescence; P16066; Potency, µM (top dose mostly 46.3 µM), most hits filed as inhibitors; 76,000 tested, 1.6% active; AID 1347048; calls by dose curve; note: nearly all actives have a fitted effect of over 60% in size
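HEK293 cells stably expressing human Npr1 and cGMP GloSensor pGS-40F, loaded 2 h with 2% GloSensor reagent, given compound 30 min at room temperature. Luminescence read before and 20 min after 0.1 nM hNppA.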
FLuc inh = blocks purified firefly luciferase enzyme activity; P08659; purified P. pyralis luciferase, luminescence, biochemical; Potency, µM (series often up to 115 µM), most hits filed as inhibitors; 76,000 tested, 2.5% active; note: nearly all actives have a fitted effect of over 65% in size
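Luminescence read by CCD imager after adding enzyme (10nM final) to wells holding compound, titrated in qHTS. Substrates 10uM each D-luciferin and ATP; buffer 50mM Tris acetate pH 7.5, 10mM Mg acetate, Tween-20, BSA.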
HEK cytotox = cytotoxic compounds in HEK 293 cells. HEK 293 viability, ATP luminescence (CellTiter-Glo), 48-72 h. Potency, µM (titrated, usually from 115 µM), usual class: inhibitors. 94,000 tested, 6.6% active. AID 1345083; note: nearly all actives have a fitted effect of over 60% in size
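HEK 293 seeded at 250 cells/well receive compound via pintool. After 48 or 72 hr at 37 degree Celsius, 5% CO2 and 95% humidity, CellTiter-Glo is dispensed and luminescence read following 10 min at room temperature.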
3T3 cytotox = cytotoxic compounds in NIH 3T3 cells; AID 1345082; NIH 3T3 viability, CellTiter-Glo ATP luminescence, 48-72 h; 94,000 tested, 4.3% active; Potency, µM (top dose mostly 96.7 µM), usual class: inhibitors; note: nearly all actives have a fitted effect of over 55% in size
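NIH 3T3 cells at 400 cells/well received 23 nL of compound by pintool and were incubated 48 or 72 h at 37 °C. Viability was read as ATP-coupled CellTiter-Glo luminescence.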
NPR1 antag cnf = hNpr1 antagonism, confirmation assay. shares compounds with NPR1 antag. HEK293 hNpr1 cGMP GloSensor luminescence, ANP-stimulated. Potency, µM (top dose mostly 57.6 µM), most hits filed as inhibitors. 1,400 tested, 76% active. AID 1347044; calls by dose curve; note: nearly all actives have a fitted effect of over 70% in size
NPR2 antag = hNpr2 antagonism, selectivity versus Npr1; shares compounds with NPR1 antag; AID 1347046; Potency, µM (top dose mostly 57.6 µM), most hits filed as inhibitors; HEK293 hNpr2 GloSensor cGMP luminescence, CNP-stimulated; 1,400 tested, 67% active; calls by dose curve; note: nearly all actives have a fitted effect of over 70% in size
FLuc inh counter = FLuc enzyme inhibition, Npr1 counter-screen; shares compounds with NPR1 antag; purified FLuc enzyme, luminescence, Km substrate; Potency, µM (series often up to 57.6 µM), usual class: inhibitors; 1,400 tested, 0.7% active
GloSensor ctrl = control cell line activity, Npr1 antagonist counter-screen; shares compounds with NPR1 antag; HEK293 GloSensor cGMP, SNP-stimulated, luminescence; Potency, µM (titrated, usually from 57.6 µM), hits mostly inhibitors; 1,400 tested, 69% active; AID 1347051; calls by dose curve; note: nearly all actives have a fitted effect of over 70% in size
Large screens that a line does not name were inactive (follow-up assays come after a bar, where shown). Unless noted, calls come from the whole dose curve; as a rule, active = well fitted curve in the direction sought with a large enough effect; inconclusive = small, poorly fitted or top-dose-only effect, or another doubt; inactive = no such curve, though single readings can be large; an effect the other way counts as inactive or inconclusive.

O=C(NCc1ccc(F)c(F)c1)C1CCc2nnc(C3CC3)n21 (centres undefined)	none (no result: NPR1 antag, FLuc inh)
O=C(c1ccc(Cl)cc1)N1CCC(n2cc(-c3nc(-c4ccccc4)no3)nn2)CC1	NPR1 antag 16µM, HEK cytotox inconclusive, 3T3 cytotox inconclusive | NPR1 antag cnf 22µM | NPR2 antag 22µM | FLuc inh counter inactive | GloSensor ctrl 22µM
CCc1nc2c(NC(=O)Nc3cccc(C(=O)OC)c3)cccn2n1	FLuc inh inconclusive, HEK cytotox inconclusive, 3T3 cytotox inconclusive
COc1ccccc1CN1Cc2cc(NS(=O)(=O)c3ccc(C)c(F)c3)ccc2OC(C)C1=O (centres undefined)	HEK cytotox inconclusive, 3T3 cytotox inconclusive
COc1ccccc1-c1cnc(Nc2cncnc2)c2c1CCO2	GPT2 inh inconclusive, HEK cytotox inconclusive, 3T3 cytotox inconclusive
O=C(c1ccc(F)cc1)N1CCC(n2cc(-c3nc(-c4ccccc4)no3)nn2)CC1	NPR1 antag inconclusive, HEK cytotox inconclusive, 3T3 cytotox inconclusive | NPR1 antag cnf inconclusive | NPR2 antag inconclusive | FLuc inh counter inactive | GloSensor ctrl 24µM
COc1ccc(C(=O)N2CCC(c3nn(C)c(=O)n3-c3ccccc3)CC2)cc1	none (no result: NPR1 antag, FLuc inh)
O=C(c1ccncc1)N1CC2CCC(C1)N2Cc1ccc(-c2ccsc2)cc1	NPR1 antag 2.5µM, HEK cytotox inconclusive, 3T3 cytotox inconclusive | NPR1 antag cnf 6.9µM | NPR2 antag 6.9µM | FLuc inh counter inactive | GloSensor ctrl 6.1µM
CNC(=O)c1cc(C2CC2)nc2c1c(C1CCCN(C(=O)c3ccncc3)C1)nn2C (centres undefined)	none (no result: GPT2 inh, NPR1 antag, FLuc inh)
Cc1nn(-c2ccc(F)cc2)c(C)c1[C@@H]1C=C[C@@H](NS(=O)(=O)c2cccs2)C1	GPT2 inh inconclusive, HEK cytotox inconclusive, 3T3 cytotox inconclusive
c1ccc(CNC[C@H]2Cn3c(-c4ccccc4)cnc3CO2)cc1	HEK cytotox inconclusive
O=C(Cc1ccccc1)Nc1ccc([C@@H](O)[C@H]2COCC(=O)N2Cc2ccccc2)cc1	none
COc1ccccc1CC(=O)N1CCC(Cc2nc(-c3ccc(F)cc3)no2)CC1	NPR1 antag 1.3µM, HEK cytotox inconclusive, 3T3 cytotox inconclusive | NPR1 antag cnf 2.4µM | NPR2 antag 2.4µM | FLuc inh counter inactive | GloSensor ctrl 1.9µM
O=C(c1cccc2[nH]ccc12)N1CCCC(n2cc(-c3nc(C4CC4)no3)nn2)C1 (centres undefined)	NPR1 antag 11µM, HEK cytotox inconclusive, 3T3 cytotox inconclusive | NPR1 antag cnf 27µM | NPR2 antag inconclusive | FLuc inh counter inactive | GloSensor ctrl inconclusive
COC(=O)[C@@H]1Cc2ncn(Cc3ccc(Cl)cc3)c2CN1Cc1cccc(C#N)c1	NPR1 antag inconclusive, HEK cytotox 63.1µM, 3T3 cytotox inconclusive | NPR1 antag cnf inconclusive | NPR2 antag inconclusive | FLuc inh counter inactive | GloSensor ctrl inconclusive
COc1ncccc1Nc1cnc2ccc(-c3ccc(F)cc3)nn12	GPT2 inh inconclusive, HEK cytotox inconclusive, 3T3 cytotox inconclusive
O=C(NCCN1CCOCC1)C1CCCN(c2ccnc3ccnn23)C1 (centres undefined)	none (no result: NPR1 antag, FLuc inh)
O=C1CO[C@H]2CCN(Cc3ccccc3F)CC[C@@H]2N1Cc1ccccc1	HEK cytotox inconclusive
Cc1nn(-c2ccccc2)c2c1C(C(C)C)N(C1CCCN([S+](=O)([O-])c3ccccc3)C1)C2=O (centres undefined)	HEK cytotox inconclusive (no result: GPT2 inh, NPR1 antag, FLuc inh)
Cc1nn2c(c1-c1ccccc1Oc1ccccc1)N(C(=O)Cc1ccc3c(c1)OCO3)CCC2	NPR1 antag 7.9µM, HEK cytotox inconclusive, 3T3 cytotox inconclusive | NPR1 antag cnf 11µM | NPR2 antag 5.4µM | FLuc inh counter inactive | GloSensor ctrl inactive
CC1=NS(=O)(=O)N(C)C=C1C(=O)OCc1nc(-c2ccc(F)cc2)no1	NPR1 antag 11µM, HEK cytotox inconclusive | NPR1 antag cnf 22µM | NPR2 antag 22µM | FLuc inh counter inactive | GloSensor ctrl 22µM
CN(C)C[C@@H]1CN(c2ncccn2)C[C@H]1NS(=O)(=O)c1ccc(Cl)cc1	HEK cytotox inconclusive
CCOc1ccc(C(=O)N2CCN(c3cc(-c4ccc(Cl)cc4)[nH]n3)CC2)cc1OCC	NPR1 antag 2.2µM, HEK cytotox 20µM, 3T3 cytotox 22µM | NPR1 antag cnf 7.7µM | NPR2 antag 14µM | FLuc inh counter inactive | GloSensor ctrl 9.7µM
CN1CCCCCCN(CC2CCCCC2)[C@H]2CCC[C@H]2C1=O	HEK cytotox inconclusive, 3T3 cytotox inconclusive
Cc1ccsc1C(=O)N1CCN(c2cc(-c3ccc(Cl)cc3)[nH]n2)CC1	NPR1 antag 13µM, HEK cytotox inconclusive, 3T3 cytotox 25µM | NPR1 antag cnf 24µM | NPR2 antag 27µM | FLuc inh counter inactive | GloSensor ctrl 22µM
Fc1ccc(-c2[nH]ncc2CN(Cc2cccnc2)Cc2cccnc2)cc1	HEK cytotox inconclusive, 3T3 cytotox inconclusive
CNC(=O)c1cc(C2CC2)nc2c1c(C1CCN([S+](=O)([O-])c3ccc(C)cc3)C1)nn2C (centres undefined)	HEK cytotox inconclusive (no result: GPT2 inh, NPR1 antag, FLuc inh)
COc1ccc(CNC(=O)N2CCC(Oc3ccc(-c4noc(C5CC5)n4)cc3)C2)cc1 (centres undefined)	NPR1 antag 18µM, HEK cytotox inconclusive, 3T3 cytotox inconclusive | NPR1 antag cnf inconclusive | NPR2 antag inconclusive | FLuc inh counter inconclusive | GloSensor ctrl inconclusive
Cc1nc(-c2ccc(F)cc2)n(CC(=O)Nc2ccc3c(c2)OCO3)c(=O)c1CCO	HEK cytotox inconclusive
C[S+](=O)([O-])c1ccc(-c2cc(C(=O)NCCc3ccc(Cl)cc3)nn3cccc23)cc1	HEK cytotox inconclusive, 3T3 cytotox 22µM (no result: NPR1 antag, FLuc inh) | NPR1 antag cnf inconclusive | NPR2 antag inconclusive | FLuc inh counter 15µM | GloSensor ctrl inconclusive
